Experimental findings from PMC7862700, “An all-to-all approach to the identification of sequence-specific readers for epigenetic DNA modifications on cytosine” are described below.

What all share (assay): DAPPL (digital affinity profiling via proximity ligation, sequencing); 10 mM Tris-HCl pH 7.5, 50 mM NaCl, 1 mM DTT, 4% glycerol, room temperature, 30 min; GST-TFs on glutathione beads, 16-mer random dsDNA library, 0.1% formaldehyde crosslink after washing; high values mean tight binding
In one test the target is T1, FEV (Homo sapiens, UniProt Q99581 1-238).
T1 sequence: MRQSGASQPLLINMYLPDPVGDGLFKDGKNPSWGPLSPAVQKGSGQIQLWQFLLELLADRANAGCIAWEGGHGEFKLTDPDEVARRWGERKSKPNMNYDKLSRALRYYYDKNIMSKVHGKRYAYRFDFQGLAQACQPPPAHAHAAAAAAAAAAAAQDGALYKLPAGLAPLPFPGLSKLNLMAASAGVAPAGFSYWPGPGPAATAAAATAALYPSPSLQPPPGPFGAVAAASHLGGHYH
To be noted: protein: recombinant; tags: N-terminal GST; dsDNA, one strand shown. In short, it runs like this: (§1)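 Human transcription factors were made in yeast as GST fusions, captured on glutathione beads and barcoded with DNA. With a tag-only sample included, the pool was incubated with 200 nmole of a random double-stranded 16-mer DNA library in Tris/NaCl/DTT/glycerol buffer at room temperature for 30 min, then crosslinked with 0.1% formaldehyde after washing, ligated by proximity, amplified and sequenced. For binding signal, each hexamer's read frequency for a factor is divided by its frequency for the tag-only sample.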

The target in a further test is ETV5 (Homo sapiens, UniProt P41161 1-510). To be noted: protein: recombinant; tags: N-terminal GST; dsDNA, one strand shown. In outline:
as §1

A further test deals with HSF1 (Homo sapiens, UniProt Q00613 1-529). To be noted: protein: recombinant; tags: N-terminal GST; chain copies: 3; dsDNA, one strand shown. In outline:
as §1

A further test addresses T2, SPIC (Homo sapiens, UniProt Q8N5J4 1-248).
T2 sequence: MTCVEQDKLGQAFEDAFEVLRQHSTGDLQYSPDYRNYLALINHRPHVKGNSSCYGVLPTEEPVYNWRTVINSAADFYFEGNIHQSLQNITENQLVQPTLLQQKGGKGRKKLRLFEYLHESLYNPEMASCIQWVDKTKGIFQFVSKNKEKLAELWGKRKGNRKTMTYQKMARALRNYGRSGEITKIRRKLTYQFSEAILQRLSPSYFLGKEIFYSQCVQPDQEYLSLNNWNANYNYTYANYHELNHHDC
The conditions noted are these: protein: recombinant; tags: N-terminal GST; dsDNA, one strand shown. In outline:
as §1

Another test addresses ELF4 (Homo sapiens, UniProt Q99607 1-663). To be noted: protein: recombinant; tags: N-terminal GST; dsDNA, one strand shown. In outline:
as §1

The next test has as its target T3, ELK4 (Homo sapiens, UniProt P28324-2 1-405).
T3 sequence: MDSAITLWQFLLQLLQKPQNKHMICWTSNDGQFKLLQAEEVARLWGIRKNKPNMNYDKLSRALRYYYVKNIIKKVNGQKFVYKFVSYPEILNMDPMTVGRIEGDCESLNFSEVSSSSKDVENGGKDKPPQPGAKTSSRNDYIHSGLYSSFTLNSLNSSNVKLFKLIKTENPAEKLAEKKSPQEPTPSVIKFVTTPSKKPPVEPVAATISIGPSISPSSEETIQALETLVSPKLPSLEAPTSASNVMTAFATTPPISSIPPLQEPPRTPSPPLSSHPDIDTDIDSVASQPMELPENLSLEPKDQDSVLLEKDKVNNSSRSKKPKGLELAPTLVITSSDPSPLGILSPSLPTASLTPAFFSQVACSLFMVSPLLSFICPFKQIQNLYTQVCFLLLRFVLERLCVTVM
To be noted: protein: recombinant; tags: N-terminal GST; dsDNA, one strand shown. In short, it runs like this: as §1

The target in a further test is T4, ETV2 (Homo sapiens, UniProt O00321 1-342).
T4 sequence: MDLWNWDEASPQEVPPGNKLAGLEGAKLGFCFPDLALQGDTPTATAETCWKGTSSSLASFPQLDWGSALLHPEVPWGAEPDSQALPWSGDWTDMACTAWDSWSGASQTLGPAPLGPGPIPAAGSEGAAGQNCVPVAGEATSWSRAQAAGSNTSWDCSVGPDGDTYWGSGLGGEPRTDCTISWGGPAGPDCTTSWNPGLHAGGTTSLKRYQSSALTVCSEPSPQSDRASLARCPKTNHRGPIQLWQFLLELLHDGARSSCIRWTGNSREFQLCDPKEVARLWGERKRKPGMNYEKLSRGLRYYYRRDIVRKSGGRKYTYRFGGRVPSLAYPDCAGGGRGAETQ
To be noted: protein: recombinant; tags: N-terminal GST; dsDNA, one strand shown. In outline:
as §1

In the next test the target is T5, ELF3 (Homo sapiens, UniProt P78545 1-371).
T5 sequence: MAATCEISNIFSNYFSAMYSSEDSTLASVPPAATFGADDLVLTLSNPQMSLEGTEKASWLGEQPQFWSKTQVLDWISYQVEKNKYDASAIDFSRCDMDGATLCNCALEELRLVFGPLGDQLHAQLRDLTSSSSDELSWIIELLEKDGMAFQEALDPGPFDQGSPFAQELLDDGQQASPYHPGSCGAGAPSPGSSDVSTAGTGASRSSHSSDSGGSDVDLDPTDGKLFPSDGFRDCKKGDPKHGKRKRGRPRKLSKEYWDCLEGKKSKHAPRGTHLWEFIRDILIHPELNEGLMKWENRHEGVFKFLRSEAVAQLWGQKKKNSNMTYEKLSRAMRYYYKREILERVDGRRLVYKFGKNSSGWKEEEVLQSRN
The conditions noted are these: protein: recombinant; tags: N-terminal GST; dsDNA, one strand shown. In short, it runs like this:
as §1

The target of another test is CRX (Homo sapiens, UniProt O43186 1-299). The conditions noted are these: protein: recombinant; tags: N-terminal GST; dsDNA, one strand shown. In outline: as §1
Another test addresses ETV1 (Homo sapiens, UniProt P50549 1-477). To be noted: protein: recombinant; tags: N-terminal GST; dsDNA, one strand shown. In outline: as §1
For another test, the target named is T6, ERF (Homo sapiens, UniProt P50548 1-548).
T6 sequence: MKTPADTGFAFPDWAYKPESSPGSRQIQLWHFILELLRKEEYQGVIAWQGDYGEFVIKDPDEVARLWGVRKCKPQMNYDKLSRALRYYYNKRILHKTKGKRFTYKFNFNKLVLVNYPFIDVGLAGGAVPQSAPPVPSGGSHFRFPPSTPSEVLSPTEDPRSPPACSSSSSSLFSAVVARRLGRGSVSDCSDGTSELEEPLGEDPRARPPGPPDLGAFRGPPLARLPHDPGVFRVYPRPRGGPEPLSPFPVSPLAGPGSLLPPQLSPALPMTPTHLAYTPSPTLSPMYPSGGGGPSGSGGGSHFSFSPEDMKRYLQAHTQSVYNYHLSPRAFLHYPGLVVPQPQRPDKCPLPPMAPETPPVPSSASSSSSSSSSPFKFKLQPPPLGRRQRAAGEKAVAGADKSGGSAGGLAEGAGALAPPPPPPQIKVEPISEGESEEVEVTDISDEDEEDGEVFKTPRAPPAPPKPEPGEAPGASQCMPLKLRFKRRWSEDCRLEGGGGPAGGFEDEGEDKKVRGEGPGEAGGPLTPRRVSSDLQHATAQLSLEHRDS
To be noted: protein: recombinant; tags: N-terminal GST; dsDNA, one strand shown. In short, it runs like this: as §1

The target of a further test is T7, ETV3L (Homo sapiens, UniProt Q6ZN32 1-361).
T7 sequence: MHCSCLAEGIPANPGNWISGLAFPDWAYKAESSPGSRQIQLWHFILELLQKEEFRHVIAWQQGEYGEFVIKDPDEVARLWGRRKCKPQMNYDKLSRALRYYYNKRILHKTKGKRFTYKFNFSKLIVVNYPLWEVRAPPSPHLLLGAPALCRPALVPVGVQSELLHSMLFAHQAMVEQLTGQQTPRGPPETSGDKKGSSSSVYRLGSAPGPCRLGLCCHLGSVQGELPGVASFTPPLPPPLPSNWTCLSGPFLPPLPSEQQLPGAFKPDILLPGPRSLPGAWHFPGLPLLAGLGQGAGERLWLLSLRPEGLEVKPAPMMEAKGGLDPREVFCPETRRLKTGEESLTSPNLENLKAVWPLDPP
The conditions noted are these: protein: recombinant; tags: N-terminal GST; dsDNA, one strand shown. In outline: as §1

Another test has as its target T8, ETS2 (Homo sapiens, UniProt P15036 1-469).
T8 sequence: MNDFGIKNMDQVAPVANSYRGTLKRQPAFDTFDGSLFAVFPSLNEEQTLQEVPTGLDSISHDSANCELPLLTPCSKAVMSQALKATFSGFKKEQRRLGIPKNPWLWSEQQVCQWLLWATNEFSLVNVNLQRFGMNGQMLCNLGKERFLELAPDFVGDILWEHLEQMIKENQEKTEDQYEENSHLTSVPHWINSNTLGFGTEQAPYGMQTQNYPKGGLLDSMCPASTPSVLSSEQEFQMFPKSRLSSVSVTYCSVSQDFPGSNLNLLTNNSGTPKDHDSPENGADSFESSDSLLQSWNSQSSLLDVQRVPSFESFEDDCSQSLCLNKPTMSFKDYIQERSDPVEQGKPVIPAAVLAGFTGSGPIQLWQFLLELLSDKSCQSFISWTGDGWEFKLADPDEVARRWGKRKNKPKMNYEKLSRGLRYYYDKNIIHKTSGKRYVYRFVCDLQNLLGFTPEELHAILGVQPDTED
The conditions noted are these: protein: recombinant; tags: N-terminal GST; dsDNA, one strand shown. In outline:
as §1

For the next test, the target named is T9, SPDEF (Homo sapiens, UniProt O95238 1-335).
T9 sequence: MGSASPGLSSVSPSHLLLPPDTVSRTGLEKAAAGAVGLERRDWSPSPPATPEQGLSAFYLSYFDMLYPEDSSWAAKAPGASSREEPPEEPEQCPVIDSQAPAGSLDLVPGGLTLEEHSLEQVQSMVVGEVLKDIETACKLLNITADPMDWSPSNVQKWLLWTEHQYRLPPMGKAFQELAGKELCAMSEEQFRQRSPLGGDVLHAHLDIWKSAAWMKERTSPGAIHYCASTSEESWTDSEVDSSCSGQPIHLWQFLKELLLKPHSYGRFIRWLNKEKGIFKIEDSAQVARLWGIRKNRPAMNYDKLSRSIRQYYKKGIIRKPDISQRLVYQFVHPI
The conditions noted are these: protein: recombinant; tags: N-terminal GST; dsDNA, one strand shown. In outline:
as §1

Another test concerns the target T10, ETV7 (Homo sapiens, UniProt Q9Y603 1-341).
T10 sequence: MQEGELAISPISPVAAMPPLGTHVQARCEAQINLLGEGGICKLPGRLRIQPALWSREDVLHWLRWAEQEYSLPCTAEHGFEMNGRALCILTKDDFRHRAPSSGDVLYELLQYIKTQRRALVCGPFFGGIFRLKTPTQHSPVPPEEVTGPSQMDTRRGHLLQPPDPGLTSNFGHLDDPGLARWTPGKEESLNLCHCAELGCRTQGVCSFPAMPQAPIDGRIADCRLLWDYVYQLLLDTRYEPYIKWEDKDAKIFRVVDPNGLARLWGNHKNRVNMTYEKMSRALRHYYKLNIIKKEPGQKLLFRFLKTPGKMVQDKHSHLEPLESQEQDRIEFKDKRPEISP
The conditions noted are these: protein: recombinant; tags: N-terminal GST; dsDNA, one strand shown. In outline: as §1

Another test has as its target T11, ELF5 (Homo sapiens, UniProt Q9UKW6-2 1-255).
T11 sequence: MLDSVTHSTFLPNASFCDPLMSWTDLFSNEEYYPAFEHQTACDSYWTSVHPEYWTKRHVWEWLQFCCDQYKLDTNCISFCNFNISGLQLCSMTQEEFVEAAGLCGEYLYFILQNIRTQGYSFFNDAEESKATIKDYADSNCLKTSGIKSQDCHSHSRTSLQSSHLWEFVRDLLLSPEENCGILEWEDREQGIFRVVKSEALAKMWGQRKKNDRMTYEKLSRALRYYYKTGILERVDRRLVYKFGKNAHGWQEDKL
To be noted: protein: recombinant; tags: N-terminal GST; dsDNA, one strand shown. In outline: as §1

The target of another test is T12, ETV3 (Homo sapiens, UniProt P41162-2 1-143).
T12 sequence: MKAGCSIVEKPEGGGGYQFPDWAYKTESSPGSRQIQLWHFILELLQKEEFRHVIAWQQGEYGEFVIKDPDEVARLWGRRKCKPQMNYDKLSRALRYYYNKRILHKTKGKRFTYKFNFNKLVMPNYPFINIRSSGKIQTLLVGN
The conditions noted are these: protein: recombinant; tags: N-terminal GST; dsDNA, one strand shown. In outline: as §1

Another test concerns the target ETV6 (Homo sapiens, UniProt P41212 1-452). To be noted: protein: recombinant; tags: N-terminal GST; dsDNA, one strand shown. In outline: as §1

ELF4, sequence (Q99607 whole entry): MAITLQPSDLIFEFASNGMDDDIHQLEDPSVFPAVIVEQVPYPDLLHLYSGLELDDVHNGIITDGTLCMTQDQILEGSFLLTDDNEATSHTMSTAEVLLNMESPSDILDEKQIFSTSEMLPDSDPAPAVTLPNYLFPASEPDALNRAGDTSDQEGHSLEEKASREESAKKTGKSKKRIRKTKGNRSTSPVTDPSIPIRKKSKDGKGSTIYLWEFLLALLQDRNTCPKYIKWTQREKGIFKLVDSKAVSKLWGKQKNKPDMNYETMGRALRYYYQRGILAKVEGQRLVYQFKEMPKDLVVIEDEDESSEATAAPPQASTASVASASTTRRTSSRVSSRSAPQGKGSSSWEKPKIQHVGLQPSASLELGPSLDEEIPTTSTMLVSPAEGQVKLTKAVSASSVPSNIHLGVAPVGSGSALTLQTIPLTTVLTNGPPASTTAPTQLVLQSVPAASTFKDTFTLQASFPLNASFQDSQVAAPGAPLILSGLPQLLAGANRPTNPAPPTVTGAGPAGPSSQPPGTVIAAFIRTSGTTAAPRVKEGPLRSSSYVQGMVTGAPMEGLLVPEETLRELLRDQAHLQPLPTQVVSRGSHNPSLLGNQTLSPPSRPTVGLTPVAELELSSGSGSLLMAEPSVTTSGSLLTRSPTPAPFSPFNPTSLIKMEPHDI
ETV1, sequence (P50549 whole entry): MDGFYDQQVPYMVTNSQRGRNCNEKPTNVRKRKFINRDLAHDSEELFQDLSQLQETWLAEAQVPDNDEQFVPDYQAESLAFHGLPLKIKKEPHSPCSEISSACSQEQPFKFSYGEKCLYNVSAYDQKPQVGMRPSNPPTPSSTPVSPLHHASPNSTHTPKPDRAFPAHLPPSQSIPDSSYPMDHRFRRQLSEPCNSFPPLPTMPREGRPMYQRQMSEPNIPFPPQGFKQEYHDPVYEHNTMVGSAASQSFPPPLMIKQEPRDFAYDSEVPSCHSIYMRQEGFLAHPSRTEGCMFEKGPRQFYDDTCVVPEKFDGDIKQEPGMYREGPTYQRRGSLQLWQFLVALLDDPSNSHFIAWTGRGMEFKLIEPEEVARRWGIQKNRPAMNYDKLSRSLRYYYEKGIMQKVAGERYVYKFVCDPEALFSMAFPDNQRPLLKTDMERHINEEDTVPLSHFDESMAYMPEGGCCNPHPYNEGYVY
HSF1, sequence (Q00613 whole entry): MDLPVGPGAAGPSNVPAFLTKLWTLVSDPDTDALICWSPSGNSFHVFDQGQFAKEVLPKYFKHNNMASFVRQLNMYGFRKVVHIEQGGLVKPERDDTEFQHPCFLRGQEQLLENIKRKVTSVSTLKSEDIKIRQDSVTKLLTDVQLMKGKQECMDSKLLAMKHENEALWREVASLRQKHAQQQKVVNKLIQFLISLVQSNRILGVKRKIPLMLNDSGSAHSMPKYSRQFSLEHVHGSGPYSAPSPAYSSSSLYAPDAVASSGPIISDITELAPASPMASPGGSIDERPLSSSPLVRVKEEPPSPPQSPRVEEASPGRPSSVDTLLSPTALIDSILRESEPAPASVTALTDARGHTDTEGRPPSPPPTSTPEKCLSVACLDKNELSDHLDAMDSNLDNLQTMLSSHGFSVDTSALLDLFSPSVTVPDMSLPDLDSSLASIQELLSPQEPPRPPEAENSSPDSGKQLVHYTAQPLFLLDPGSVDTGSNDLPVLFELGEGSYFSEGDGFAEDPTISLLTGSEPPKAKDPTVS
ETV6, sequence (P41212 whole entry): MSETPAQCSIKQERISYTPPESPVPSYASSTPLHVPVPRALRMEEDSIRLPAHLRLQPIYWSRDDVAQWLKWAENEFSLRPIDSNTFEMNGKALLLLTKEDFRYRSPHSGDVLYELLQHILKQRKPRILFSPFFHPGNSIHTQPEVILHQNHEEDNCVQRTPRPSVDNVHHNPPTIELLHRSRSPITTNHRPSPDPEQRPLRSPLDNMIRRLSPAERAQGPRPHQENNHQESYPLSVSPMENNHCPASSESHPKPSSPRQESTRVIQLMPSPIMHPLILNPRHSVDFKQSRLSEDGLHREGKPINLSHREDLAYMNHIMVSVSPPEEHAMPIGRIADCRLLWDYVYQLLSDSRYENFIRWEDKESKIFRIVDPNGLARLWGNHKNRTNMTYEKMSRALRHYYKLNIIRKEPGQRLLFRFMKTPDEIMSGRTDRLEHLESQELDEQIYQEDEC
ETV5, sequence (P41161 whole entry): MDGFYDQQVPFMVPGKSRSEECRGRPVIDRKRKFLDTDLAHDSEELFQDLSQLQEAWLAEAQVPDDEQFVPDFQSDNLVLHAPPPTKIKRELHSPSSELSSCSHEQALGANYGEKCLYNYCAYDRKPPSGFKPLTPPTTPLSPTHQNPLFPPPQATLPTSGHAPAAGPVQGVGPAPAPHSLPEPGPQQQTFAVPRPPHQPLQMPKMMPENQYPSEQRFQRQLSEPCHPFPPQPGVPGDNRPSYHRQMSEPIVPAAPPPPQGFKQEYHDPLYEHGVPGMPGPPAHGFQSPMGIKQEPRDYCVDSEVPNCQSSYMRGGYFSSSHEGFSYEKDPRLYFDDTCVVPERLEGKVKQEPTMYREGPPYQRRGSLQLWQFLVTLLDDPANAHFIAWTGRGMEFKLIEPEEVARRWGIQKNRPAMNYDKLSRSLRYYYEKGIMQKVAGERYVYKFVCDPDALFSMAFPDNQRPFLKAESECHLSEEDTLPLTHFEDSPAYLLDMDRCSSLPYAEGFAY
CRX, sequence (O43186 whole entry): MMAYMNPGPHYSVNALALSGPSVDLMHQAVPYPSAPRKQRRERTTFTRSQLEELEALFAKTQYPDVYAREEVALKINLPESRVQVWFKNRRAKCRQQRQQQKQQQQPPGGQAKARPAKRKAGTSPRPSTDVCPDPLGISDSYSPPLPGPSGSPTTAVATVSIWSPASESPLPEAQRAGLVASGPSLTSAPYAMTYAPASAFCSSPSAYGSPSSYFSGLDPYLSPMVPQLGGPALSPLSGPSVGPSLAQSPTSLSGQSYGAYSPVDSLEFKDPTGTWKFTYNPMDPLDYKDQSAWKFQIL

For TGTATG, the binding signal in the test with FEV is 1.21 fold enrichment (6-mer frequency, TF over GST control); with ETV5 it was 1.28 fold enrichment (6-mer frequency, TF over GST control); with HSF1, 1.06 fold enrichment (6-mer frequency, TF over GST control); in the test with SPIC, 1.09 fold enrichment (6-mer frequency, TF over GST control); in the test with ELF4, 1.22 fold enrichment (6-mer frequency, TF over GST control); with ELK4, 1.34 fold enrichment (6-mer frequency, TF over GST control). Further, the binding signal was 1.18 fold enrichment (6-mer frequency, TF over GST control) with ETV2; 1.19 fold enrichment (6-mer frequency, TF over GST control) with ELF3; 1.04 fold enrichment (6-mer frequency, TF over GST control) in the test with CRX; 1.27 fold enrichment (6-mer frequency, TF over GST control) with ETV1; 1.31 fold enrichment (6-mer frequency, TF over GST control) with ERF; 1.23 fold enrichment (6-mer frequency, TF over GST control) with ETV3L. For the same sequence, the binding signal with ETS2 is 1.26 fold enrichment (6-mer frequency, TF over GST control); in the test with SPDEF, 1.35 fold enrichment (6-mer frequency, TF over GST control); in the test with ETV7 it was 1.19 fold enrichment (6-mer frequency, TF over GST control); with ELF5 it was 1.22 fold enrichment (6-mer frequency, TF over GST control); with ETV3, 1.29 fold enrichment (6-mer frequency, TF over GST control); with ETV6, 1.16 fold enrichment (6-mer frequency, TF over GST control).
